Compound activity deposited in PubChem BioAssay by National Center for Advancing Translational Sciences (NCATS).
Pf growth 96h: Primary qHTS for delayed death inhibitors of the malarial parasite plastid, 96 hour incubation; P. falciparum luciferase reporter growth, 96 h; Potency, µM (titrated, usually from 28.7 µM), for the others: at the highest dose activity change, negative = inhibition, most hits filed as inhibitors; 320,000 tested, 6.9% active; AID 504834, 2011; active = well fitted inhibition curve with a large enough effect; inconclusive = small, poorly fitted or top-dose-only effect, or another doubt; inactive = no such curve, though single readings can be large or run the other way; also: % is scaled to controls: 0 for no effect and ±100 for the full control effect
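Infected RBCs, 2% Hct / 0.05% parasitemia final; luciferase-reporter P. falciparum; cpd 96 h, 37 C, 5% CO2; luciferase detection reagent; luminescence.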
SARS PLP yeast: qHTS of Yeast-based Assay for SARS-CoV PLP. S. cerevisiae expressing SARS-CoV PLpro, growth rescue. Potency, µM (titrated, usually from 32.9 µM), for inactives: top-dose activity, positive = growth rescue, usual class: activators. 330,000 tested, 0.19% active. AID 485353, 2010; also: 0% is about no effect; nearly all actives have a fitted effect of over 55% in size
NS1 inh: qHTS Assay for Inhibitors of Influenza NS1 Protein Function. Potency, µM (highest dose often 46.1 µM), for the others: top-dose activity, positive = more growth. 270,000 tested, 0.4% active; also: actives are rising curves; nearly all actives have a fitted effect of over 50% in size
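A cell-based growth assay was used: compounds that relieve NS1-induced slow growth of budding yeast raise OD600. Assay medium was yeast nitrogen base with ammonium sulphate and -URA supplement, pH 6.0, with 2% galactose.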
Pf growth 48h: Primary qHTS for delayed death inhibitors of the malarial parasite plastid, 48 hour incubation; P. falciparum luciferase growth in erythrocytes, 48 h; Potency, µM (top dose mostly 28.7 µM), for inactives: top-dose activity change, negative = inhibition, hits mostly inhibitors; 310,000 tested, 5.9% active; active = well fitted inhibition curve with a large enough effect; inconclusive = small, poorly fitted or top-dose-only effect, or another doubt; inactive = no such curve, though single readings can be large or run the other way; also: % is scaled to controls: 0 for no effect and ±100 for the full control effect
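Read-out is firefly luciferase luminescence from an integrated reporter in P. falciparum, so falling signal marks reduced parasite growth. Infected erythrocytes were at 2% hematocrit and 0.1% parasitemia (final) in Albumax-supplemented RPMI 1640.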
* marks the source's active call; other numbers are inactive results; [ ] = another dose, or the depositor's remark. A selection: hits, their analogues and other compounds. The true share with any hit is near 10%. Unless noted, calls follow the shape of the full dose curve. Potency is read from the fitted curve at half-maximal effect.

What do the screens show for `CC[C@H]1CN2CCc3cc(OC)c(OC)cc3[C@H]2C[C@@H]1C[C@@H]1NCCc2cc(OC)c(OC)cc21`?
Pf growth 96h: 0.067µM*; Pf growth 48h: 0.067µM*

What do the screens show for `O=C1[C@H]2[C@@H](c3ccc(Cl)cc3)N3C(=O)N(c4cccc(Cl)c4)C(=O)[C@@]3(Cc3ccc(Cl)cc3)[C@H]2C(=O)N1C1CCCCC1`?
Pf growth 96h: inconclusive; SARS PLP yeast: 1%; Pf growth 48h: 2.6µM*

Results for CCCCCOc1ccc(NC(=O)CSc2cccc3cccnc23)cc1 ?
Pf growth 96h: 5.2µM*; SARS PLP yeast: 18%; NS1 inh: -3%; Pf growth 48h: 10µM*

How did CC(C)CCn1c(NCCc2ccccc2)nc2c1c(=O)n(C)c(=O)n2C do in these assays?
Pf growth 96h: inconclusive; SARS PLP yeast: 1%; NS1 inh: 5%; Pf growth 48h: inconclusive

Results for c1cncc(-c2nnc(-c3cccnc3)nn2)c1 ?
Pf growth 96h: inconclusive; SARS PLP yeast: -27%; NS1 inh: -104%; Pf growth 48h: 2.6µM*

Results for O=C(ONC1=NCCCCC1)c1ccc(Cl)cc1 ?
SARS PLP yeast: -29%; NS1 inh: -215%; Pf growth 48h: inconclusive

What do the screens show for `CC(C)CCNC(=O)c1onc(CSc2ccc(F)cc2)c1C(=O)NCCC(C)C`?
Pf growth 96h: inconclusive; SARS PLP yeast: 1%; Pf growth 48h: 4.1µM*

What do the screens show for `Cc1cc(=O)n2nc(N3CCC(C(=O)NCc4ccc(Cl)cc4)CC3)sc2n1`?
Pf growth 96h: 51%; SARS PLP yeast: 3%; NS1 inh: 17%; Pf growth 48h: -13%

How did O=C(Nc1cccc(S(=O)(=O)N2CCOCC2)c1)c1cccc(S(=O)(=O)N2CCCCC2)c1 do in these assays?
Pf growth 96h: inconclusive; SARS PLP yeast: -3%; Pf growth 48h: inconclusive

Results for O=C1C2CCCCC2C(=O)N1c1ccc(S(=O)(=O)Nc2ncccn2)cc1 (stereo unspecified) ?
Pf growth 96h: inconclusive; SARS PLP yeast: -1%; NS1 inh: -2%; Pf growth 48h: -14%

How did Cc1ccc(NC(=O)C2C3C=CC4(O3)C2C(=O)N(CCCN2CCCC(C)C2)C4C(=O)NC2CCCCC2)cc1 (stereo unspecified) do in these assays?
Pf growth 96h: 9%; SARS PLP yeast: 1%; NS1 inh: -5%; Pf growth 48h: inconclusive

What do the screens show for `CC(O)c1nc2cc([N+](=O)[O-])ccc2n1Cc1ccccc1` (stereo unspecified)?
Pf growth 96h: -14%; SARS PLP yeast: 1%; NS1 inh: 15%; Pf growth 48h: 13µM*

Results for O=C(COc1ccccc1Cl)N1CCNC1=O ?
Pf growth 96h: -12%; SARS PLP yeast: 0%; Pf growth 48h: inconclusive

Results for O=C(c1ccc(F)cc1F)N1CCN(c2ccccn2)CC1 ?
Pf growth 96h: 20%; SARS PLP yeast: 6%; NS1 inh: -1%; Pf growth 48h: 5%

What do the screens show for `N#Cc1ccc(Nc2nn3c(=O)c4ccccc4nc3s2)cc1`?
Pf growth 96h: 3%; Pf growth 48h: 11%

How did CSC1=N/C(=C/c2cccnc2)C(=O)N1Cc1ccc(Cl)cc1 do in these assays?
Pf growth 96h: inconclusive; SARS PLP yeast: 0%; NS1 inh: 1%; Pf growth 48h: 6.6µM*

How did CCc1nnc(NC(=O)Nc2ccc(Cl)cc2)s1 do in these assays?
Pf growth 96h: inconclusive; SARS PLP yeast: 1%; NS1 inh: 5%; Pf growth 48h: inconclusive

Results for CCCCN(C/C=C/c1ccccc1OC)Cc1ccccc1 ?
Pf growth 96h: 8.3µM*; SARS PLP yeast: -5%; NS1 inh: 7%; Pf growth 48h: inconclusive

What do the screens show for `CN(Cc1ccccc1)c1ccc2nnc(-c3ccccc3)n2n1`?
Pf growth 96h: inconclusive; SARS PLP yeast: 9%; NS1 inh: -3%; Pf growth 48h: 4.1µM*

Results for O=C(CN1C(=O)NC2(CCOc3ccccc32)C1=O)N1CCCCC1 (stereo unspecified) ?
SARS PLP yeast: 4%

What do the screens show for `O=C(CN1C(=O)NC2(CCc3ccccc32)C1=O)Nc1ccccc1Cl` (stereo unspecified)?
SARS PLP yeast: 2%
